Structures are written as SMILES. Several values for one entry are separate records, joined by “and”; a condition that tells them apart may be missing. Identical values can stand only once. Unmarked numbers belong to inactive results. Results filed as inconclusive are left out. Activity calls are given as the source filed them.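 The calls were made as follows, unless noted: active = compounds whose dose series gives a full or clear partial fitted curve of increased nuclear translocation; inconclusive = weak partial curve or effect only at the top dose; inactive = no dose-dependent translocation response.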 A value given as a limit tells only on which side of the number the result lay.

Assay [1] has as its target Glucocorticoid receptor (Homo sapiens) (UniProt P04150). Briefly: GR-GFP Redistribution (AID 450). Also: potency is read from the fitted curve at half-maximal effect. To be noted: U2OS GR-GFP nuclear translocation, laser cytometry, 2 h.
Assay [2] shares this target. The assay is described as follows: GR-EFC Redistribution (AID 451; calls by dose curve; also: potency is read from the fitted curve at half-maximal effect). The note with it: CHO-K1 GR-EFC translocation, beta-gal luminescence, 2 h. In outline:
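CHO-K1 cells expressing nuclear EA and GR-ED fragments of b-gal; compounds titrated up to 46 uM final, 2 h at 37 C. GR nuclear translocation read as complemented b-gal luminescence after 1 h RT detection.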

Assay [3] deals with 3',5'-cyclic-AMP phosphodiesterase 4B (Homo sapiens) (UniProt Q07343). Briefly: qHTS Assay for Inhibitors of PDE-IV (AID 607; active = well fitted activation curve with a large enough effect in the main read-out, with a control signal flat, not every such curve was filed as active; also: % of control where 0% means no effect). To be noted: HEK293 ACTOne CNG channel cells, membrane potential fluorescence; series mostly up to 22.9 µM. In outline: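 ACTOne HEK293 cells carry a modified cAMP-gated CNG channel and express endogenous PDE4; plated 1000 cells/well, compounds up to 22.9 uM final. Membrane-potential dye fluorescence (ex 535/em 590) was read; parental cells received 10 uM forskolin + 100 uM RO 20-1724.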
Sequence of 3',5'-cyclic-AMP phosphodiesterase 4B (Homo sapiens) (Q07343 whole entry, looked up): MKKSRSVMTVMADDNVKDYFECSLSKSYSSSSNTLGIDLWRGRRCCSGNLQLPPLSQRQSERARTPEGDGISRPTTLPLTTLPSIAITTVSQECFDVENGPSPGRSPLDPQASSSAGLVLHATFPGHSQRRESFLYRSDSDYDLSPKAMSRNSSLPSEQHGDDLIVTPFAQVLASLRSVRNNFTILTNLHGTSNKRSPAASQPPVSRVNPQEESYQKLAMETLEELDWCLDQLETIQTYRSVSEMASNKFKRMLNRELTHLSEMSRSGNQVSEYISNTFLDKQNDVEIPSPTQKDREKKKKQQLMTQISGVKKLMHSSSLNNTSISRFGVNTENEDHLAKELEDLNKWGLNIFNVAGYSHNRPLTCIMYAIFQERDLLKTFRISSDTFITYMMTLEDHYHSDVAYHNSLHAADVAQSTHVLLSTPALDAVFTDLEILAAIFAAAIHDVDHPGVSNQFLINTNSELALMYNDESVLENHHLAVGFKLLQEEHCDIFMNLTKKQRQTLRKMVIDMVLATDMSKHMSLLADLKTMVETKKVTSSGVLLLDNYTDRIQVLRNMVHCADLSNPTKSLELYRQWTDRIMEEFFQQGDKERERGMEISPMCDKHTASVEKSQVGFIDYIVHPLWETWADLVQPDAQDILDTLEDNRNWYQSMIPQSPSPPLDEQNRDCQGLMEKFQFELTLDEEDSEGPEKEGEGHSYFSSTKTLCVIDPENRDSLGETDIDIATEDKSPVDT

Sequence of Glucocorticoid receptor (Homo sapiens) (P04150 whole entry, looked up): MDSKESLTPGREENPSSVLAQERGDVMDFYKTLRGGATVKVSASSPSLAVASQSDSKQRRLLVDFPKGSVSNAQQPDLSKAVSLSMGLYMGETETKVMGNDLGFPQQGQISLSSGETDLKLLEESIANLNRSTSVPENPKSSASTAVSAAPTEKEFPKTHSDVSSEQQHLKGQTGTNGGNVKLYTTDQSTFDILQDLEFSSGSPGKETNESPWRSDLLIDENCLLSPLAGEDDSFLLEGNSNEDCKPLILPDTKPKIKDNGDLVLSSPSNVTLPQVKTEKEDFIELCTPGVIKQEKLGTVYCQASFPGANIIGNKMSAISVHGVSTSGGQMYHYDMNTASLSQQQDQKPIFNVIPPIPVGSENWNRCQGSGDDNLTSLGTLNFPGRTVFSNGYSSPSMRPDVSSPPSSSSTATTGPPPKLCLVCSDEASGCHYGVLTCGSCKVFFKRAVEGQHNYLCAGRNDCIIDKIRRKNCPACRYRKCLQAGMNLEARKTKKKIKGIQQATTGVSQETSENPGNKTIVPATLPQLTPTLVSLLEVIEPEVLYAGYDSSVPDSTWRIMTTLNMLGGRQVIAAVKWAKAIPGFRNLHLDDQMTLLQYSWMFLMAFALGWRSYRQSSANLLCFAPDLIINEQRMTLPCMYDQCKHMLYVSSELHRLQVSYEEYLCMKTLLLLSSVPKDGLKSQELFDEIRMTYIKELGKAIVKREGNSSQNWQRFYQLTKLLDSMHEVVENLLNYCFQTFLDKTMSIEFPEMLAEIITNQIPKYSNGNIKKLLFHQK

Regarding `O=C1NC(c2cccc([N+](=O)[O-])c2)=CCN1c1ccccc1O`, the Potency in assay [1] and in assay [2] was > 46 µM in each case. The compound was classed as inactive in assay [3].
As for `CC(=O)[C@@]1(O)CC[C@H]2[C@@H]3C[C@H](C)C4=CC(=O)CC[C@]4(C)[C@H]3CC[C@@]21C`, the Potency in assay [1] was 0.00082 µM (active).
On the same count and under the same terms, as for `CC(=O)Nc1c(I)c(NC(C)=O)c(I)c(C(=O)O)c1I`, the figure is > 20.6 µM.
As to `Cn1cnc2c(NCc3ccccc3)nc(NCCO)nc21`, the Potency in assay [1] and in assay [2] was > 46 µM throughout. The compound was classed as inactive in assay [3].
Consider `NC(N)=NCCCCN=C(N)N`, for which the Potency in assay [1] is > 46 µM and > 20.6 µM; in assay [2] it was > 46 µM and > 20.6 µM. Moreover, in assay [3], the compound was called inactive.
On to `CN(C(=O)C(Cl)Cl)c1ccc(OC(=O)c2ccco2)cc1`, for which the Potency in assay [1] and in assay [2] was > 20.6 µM each time. For the same compound, the outcome in assay [3] was inactive.
For the compound `O=C(O)c1ccccc1S`, the Potency in assay [1] was > 20.6 µM.
Same read-out and setting: as for `CC(=O)OCC[N+](C)(C)C`, the figure is > 20.6 µM.
On the same count and under the same terms, the figure for `CC1(C)O[C@@H]2C[C@H]3[C@@H]4C[C@H](F)C5=CC(=O)C=C[C@]5(C)[C@@]4(F)[C@@H](O)C[C@]3(C)[C@]2(C(=O)CO)O1` is 0.000728 µM (active).
`Brc1ccc([C@H]2CN3CCSC3=N2)cc1`: the Potency in assay [1] and in assay [2] was > 46 µM each time. Further, the call in assay [3] was inactive.
As to `C[C@]12CCC(=O)C=C1CC[C@@H]1[C@@H]2[C@@H](O)C[C@@]2(C)[C@H]1CC[C@]2(O)C(=O)COC(=O)CCC(=O)O`, the Potency in assay [1] is 44.2 nM (active) and 599 nM (active).
The same measure, in the same setting: the figure for `CC(NCCC(c1ccccc1)c1ccccc1)c1ccccc1` (centres undefined) is > 20.6 µM.
With `Nc1c[n+](N2CCOCC2)no1`, the Potency in assay [1] and in assay [2] was > 46 µM throughout. In addition, the compound was classed as inactive in assay [3].
Take `CCCC(=O)O[C@]1(C(=O)CCl)[C@@H](C)C[C@H]2[C@@H]3CCC4=CC(=O)C=C[C@]4(C)[C@@]3(F)C(=O)C[C@@]21C`: the Potency in assay [1] was < 5.9e-06 µM (active).
For `O=C(CCCCC(=O)Nc1c(I)cc(I)c(C(=O)O)c1I)Nc1c(I)cc(I)c(C(=O)O)c1I`, the Potency in assay [1] and in assay [2] was > 20.6 µM each time. Also, the result in assay [3] was inactive.
As to `NCC(=O)O`, the Potency in assay [1] and in assay [2] was > 46 µM throughout. In addition, the compound was called inactive in assay [3].
With `CC1(C)O[C@@H]2C[C@H]3[C@@H]4CCC5=CC(=O)C=C[C@]5(C)[C@@]4(F)[C@@H](O)C[C@]3(C)[C@]2(C(=O)CO)O1`, the Potency in assay [1] is 0.00313 µM (active).
Take `CC(C)N(CCC(=O)c1ccc2ccccc2c1)Cc1ccccc1`: the Potency in assay [1] and in assay [2] was > 46 µM throughout. The compound was called inactive in assay [3].
Regarding `CCN(CC)CCOc1ccc(/C(=C(\Cl)c2ccccc2)c2ccccc2)cc1`, the Potency in assay [1] and in assay [2] was > 20.6 µM throughout.
On to `Clc1ccc2c(c1)N=C(N1CCNCC1)c1ccccc1N2`, for which the Potency in assay [1] and in assay [2] was > 46 µM throughout. Further, in assay [3], the compound was called inactive.
In the case of `CN1CCCN(C(c2ccccc2)c2ccc(Cl)cc2)CC1` (centres undefined), the Potency in assay [1] is 6.11 µM (active).
On to `COc1ccccc1N1CCN(CCN2C(=O)CC3(CCCC3)CC2=O)CC1`, for which the Potency in assay [1] and in assay [2] was > 46 µM each time. Besides, in assay [3], the result was inactive.
In the case of `CN(C)c1cc2c(Nc3ccc4c(cnn4Cc4ccccc4)c3)ncnc2cn1`, the Potency in assay [1] and in assay [2] was > 46 µM each time. Moreover, the compound was called inactive in assay [3].
Take `CCCCCC(=O)O[C@]1(C(C)=O)CC[C@H]2[C@@H]3CCC4=CC(=O)CC[C@]4(C)[C@H]3CC[C@@]21C`: the Potency in assay [1] is 0.00527 µM (active).

For the origin of these results see PubChem BioAssay (NCATS).
